In publication PMC4336329 (PLoS ONE, 2015):
In all, about 310,000 compounds went through this assay and about 14,000 (4.5%) showed an effect of 50% or more. The effect is printed as a negative number. This is one part of a sample in which strong results are shown more often than they occur.

target: human ether-à-go-go-related gene (hERG) potassium channel (human, UniProt Q12809); experiment: primary screen, population patch clamp on CHO cells stably expressing hERG; higher = less effect of the substance
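Also: peak tail current of the secondary pulse compared with the same well before compound.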

Sequence of human ether-à-go-go-related gene (hERG) potassium channel (Q12809 whole entry, looked up): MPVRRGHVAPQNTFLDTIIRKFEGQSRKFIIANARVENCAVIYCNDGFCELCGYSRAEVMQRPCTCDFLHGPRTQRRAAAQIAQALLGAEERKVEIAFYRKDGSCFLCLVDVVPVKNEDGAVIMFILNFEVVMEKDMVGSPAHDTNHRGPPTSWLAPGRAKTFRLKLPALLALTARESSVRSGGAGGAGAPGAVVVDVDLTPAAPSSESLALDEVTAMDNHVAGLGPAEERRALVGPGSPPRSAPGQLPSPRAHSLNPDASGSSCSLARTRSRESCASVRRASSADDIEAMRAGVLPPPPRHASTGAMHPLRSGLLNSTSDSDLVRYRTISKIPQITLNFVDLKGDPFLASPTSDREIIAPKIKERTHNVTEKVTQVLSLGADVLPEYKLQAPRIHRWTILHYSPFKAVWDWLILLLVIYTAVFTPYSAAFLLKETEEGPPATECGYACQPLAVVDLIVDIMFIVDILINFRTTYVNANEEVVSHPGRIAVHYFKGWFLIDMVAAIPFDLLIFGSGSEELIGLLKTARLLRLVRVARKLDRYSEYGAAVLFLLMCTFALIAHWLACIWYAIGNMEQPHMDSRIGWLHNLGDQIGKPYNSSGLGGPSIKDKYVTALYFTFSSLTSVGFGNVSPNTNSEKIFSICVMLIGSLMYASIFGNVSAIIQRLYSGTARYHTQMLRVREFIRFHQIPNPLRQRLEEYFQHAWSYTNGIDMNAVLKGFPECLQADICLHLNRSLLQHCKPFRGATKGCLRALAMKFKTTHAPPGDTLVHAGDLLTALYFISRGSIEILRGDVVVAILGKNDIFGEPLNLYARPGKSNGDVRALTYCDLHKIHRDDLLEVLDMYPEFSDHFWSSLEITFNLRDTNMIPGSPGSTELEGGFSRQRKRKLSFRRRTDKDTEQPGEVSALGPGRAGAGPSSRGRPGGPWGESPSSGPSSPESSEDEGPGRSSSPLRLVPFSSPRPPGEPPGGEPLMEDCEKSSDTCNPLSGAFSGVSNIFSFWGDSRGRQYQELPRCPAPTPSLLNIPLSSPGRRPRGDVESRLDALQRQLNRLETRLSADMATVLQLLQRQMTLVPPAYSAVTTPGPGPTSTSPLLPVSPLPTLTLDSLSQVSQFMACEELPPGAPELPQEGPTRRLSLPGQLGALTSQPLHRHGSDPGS

SMILES	hERG current change (%, negative = inhibition) at 10uM [%]
COc1ccc(-c2cc(COc3ccccc3)on2)cc1	36.1
CC(C)c1ccc(N(CC(=O)NC(C)(C)C)C(=O)CCC(=O)Nc2nccs2)cc1	2.7
CC(C)(C)n1ncc2c(=O)n(CC(=O)c3ccccc3)cnc21	-10.4
Cn1nccc1C(=O)N1CCOCC1	5.59
COc1ccc(N2CCN(C(=O)c3cccn4c(=O)c5ccccc5nc34)CC2)cc1	-60.1
Cc1ccc(-n2c(O)c(/C=N/c3ncc(Br)cc3Br)c(=O)[nH]c2=O)cc1	2.79
COc1ccccc1C(CC(=O)Nc1ccc(Cl)cc1)c1ccc(OC(C)C)cc1 (stereo not drawn)	1.17
Cc1c(C(=O)NCCN2C(=O)S/C(=C\c3cccnc3)C2=O)cccc1[N+](=O)[O-]	-45.1
O=C(CCc1ccccc1)Nc1nccs1	14.9
COc1ccc(CCNC(=O)COC(=O)c2cnc(C)cn2)cc1	11.3
CCc1ccc(NC(=O)CNC(=O)[C@@H]2Cc3ccccc3CN2)cc1	-19.9
COc1ccc(/C=C/C(=O)c2ccccc2O)cc1CN1CCOCC1	-17.7
O=C(CNC1CCCCC1)N1CCC2(CC1)OCCO2.O=C(O)C(=O)O	21.4
Cc1ccc2c(c1)NC(=O)C(CC(=O)NCCCN1CCN(c3cc(C)ccc3C)CC1)O2 (stereo not drawn)	-61.4
O=C(Nc1ccc(F)cc1)C(c1ccccc1)N1CCN(S(=O)(=O)c2ccccc2)CC1 (stereo not drawn)	-5.63
Nc1cccnc1S(=O)(=O)c1cccc(C(F)(F)F)c1	5.59
COc1ccc(S(=O)(=O)N2CCOCC2)cc1C(=O)NCC(c1ccco1)N1CCCC1 (stereo not drawn)	3
COc1cccc(-c2nnc(SCC(N)=O)n2-c2ccc(Cl)cc2)c1	-9.7
COC(=O)C(Cc1ccccc1)NC(=O)CCc1c[nH]c2ccccc12 (stereo not drawn)	-8.09
CC1(c2ccccc2)NC(=O)N(CC(=O)Nc2ccc(Cl)c(S(=O)(=O)N3CCCCC3)c2)C1=O (stereo not drawn)	-8.09
O=C(COC(=O)c1ccc(Cl)c(S(=O)(=O)NCc2ccccc2)c1)NCC1CCCO1 (stereo not drawn)	-53
CCC1Oc2ccccc2N(CC(=O)NCCC2=CCCCC2)C1=O (stereo not drawn)	3.64
O=C(COc1ccc(F)cc1)N(Cc1ccco1)C1CCS(=O)(=O)C1 (stereo not drawn)	-28.4
CC(=O)N/C(=C\c1ccc(F)cc1)C(=O)N(C)C	14.2

SMILES	hERG current change (%, negative = inhibition) at 10uM [%]
CCNC(=O)C(=O)Nc1ccc([N+](=O)[O-])cc1	2.37
Cc1nc2nc(C)c(CCC(=O)Nc3ccc4c(c3)OCO4)c(C)n2n1	-18
Cc1cc(N2CCCC2)ccc1C=C(C#N)C#N	-13.2
CCn1c(=O)c(C(=O)NCc2cccnc2)c(O)c2ccccc21	-56.4
CS(=O)(=O)Nc1cccc(C2=NN(S(C)(=O)=O)C(c3ccc4c(c3)OCO4)C2)c1 (stereo not drawn)	-62.3
CC1CN(CCOc2ccc(Cl)c(Cl)c2)CC(C)O1.O=C(O)C(=O)O (stereo not drawn)	-5.18
O=C(NCC1CCCO1)C1CCN(C2CCN(CCCC3CCCC3)CC2)CC1 (stereo not drawn)	-58
Cc1cc(NC(=O)CCCn2cnc([N+](=O)[O-])n2)no1	1.48
CN(C)c1ccc(C(CNS(=O)(=O)c2ccc([N+](=O)[O-])cc2)N2CCCC2)cc1 (stereo not drawn)	-47.2
Cc1cccc(C(=O)O/N=C2/CC3CCC2(C)C3(C)C)c1 (stereo not drawn)	-11
CC1CCN(CCCNC(=O)CCNC(=O)Cn2cnc3ccccc3c2=O)CC1	20.5
COc1ccc(C2=NN(C(=O)CSc3nc(=O)n4cccc(C)c4n3)C(c3ccc(C)cc3)C2)cc1 (stereo not drawn)	4.53
CCOC(=O)c1[nH]c(C)c(C(=O)OCC(=O)N2c3ccccc3CC2C)c1C (stereo not drawn)	-0.0968
Cc1ccc(Nc2ncnc3c2nnn3Cc2ccccc2)cc1	8.07
C(=C\c1ccccc1)/CSc1nnc(-c2ccccc2)n1Cc1ccco1	-74.7
CCCN(CCC)CCCNC(=O)c1cc2cc3ccc(Cl)cc3nc2o1	-61
CCCCn1c(N)c(N(CCOC)C(=O)C2CCN(S(=O)(=O)c3ccc(F)cc3)CC2)c(=O)[nH]c1=O	-1.06
C=CCc1cc(Cl)ccc1OCCN1CC(C)OC(C)C1.O=C(O)C(=O)O (stereo not drawn)	-53.1
Cc1ccc(C(=O)Nc2cc(C(C)C)c(O)c(C(C)C)c2)cc1	-4.12
CC(C)(C)c1ccc(OC(=O)N2CCOCC2)cc1	14
Cl.OCCCN1CCN(CCCOc2ccccc2-c2ccccc2)CC1	-69.6
COc1ccc(Cl)cc1NC(=O)CN(C)C(=O)c1cc(=O)c2ccccc2o1	-28
Cc1ccc(S(=O)(=O)N2CCN(C(=O)CN3CCCC3)C2)cc1	-6.28
Cc1cccc(NC(=O)c2ccc(S(=O)(=O)N3CCCCC3)cc2)n1	-6.69

SMILES	hERG current change (%, negative = inhibition) at 10uM [%]
O=C(CCC1CCCCC1)NNC(=O)NC12CC3CC(CC(C3)C1)C2	13.2
CC(=O)Nc1ccc(OS(=O)(=O)c2cc(Cl)ccc2C)cc1	-6.02
C=CCn1c(SCC(N)=O)nnc1-c1ccccc1O	0.103
CCOC(=O)C1CCCN(C(=O)c2sc3nc(-c4ccc(OC)cc4)cn3c2C)C1 (stereo not drawn)	-55.4
CCN1CCN(CC(=O)c2c(C)n(Cc3ccccc3)c3ccc(OC)cc23)CC1	-41.3
O=c1cc(N2CCN(Cc3ccccc3)CC2)c(-c2ccccc2)n[nH]1	-1.87
Fc1cccc(C2CCCCN2Cc2nc(C3CC3)no2)c1 (stereo not drawn)	13.3
Nc1ncc([N+](=O)[O-])cc1S(=O)(=O)c1ccccc1	8.32
O=C(CSC1=NCCS1)Nc1ccc(S(=O)(=O)NC2CCCCC2)cc1	-8.65
Cc1ccc(CN2CC(C(=O)N3CCN(S(=O)(=O)c4cccc(F)c4)CC3)CC2=O)cc1 (stereo not drawn)	-32.6
CC(NC(=O)NNC(N)=S)(C(F)(F)F)C(F)(F)F	4.68
Cc1ccc(C2Nc3ccccc3C(=O)N2Cc2ccco2)cc1 (stereo not drawn)	-32.5
Cc1cc(NC(=O)c2ccc(Cl)cc2)ccc1NC(=O)c1ccccc1Cl	9.97
Cc1ccc(NC(=O)C2CCCN(c3ncnc4c3nc3n4CCCCC3)C2)cc1Cl (stereo not drawn)	-6.39
O=C1C(Cc2ccc3[nH]ccc3c2)NC(=S)N1c1ccccc1 (stereo not drawn)	7.61
COc1ccc(CCNC(=O)CSCc2ccc([N+](=O)[O-])cc2)cc1	-44.8
O=C(C1=C[C@@H](c2csc3ccccc23)C[C@@H](OCc2ccc(CO)cc2)O1)N1CCN(Cc2ccc3c(c2)OCO3)CC1	1.69
COC(=O)c1ccc(OC)c(CSc2nnc(-c3ccc(C(C)(C)C)cc3)o2)c1	9.83
CCCc1cc(N2CCCC(C(=O)NCC)C2)n2ncnc2n1 (stereo not drawn)	-27.3
CC1(C2CC2)NC(=O)N(CC(=O)Nc2ccc(Cl)c([N+](=O)[O-])c2)C1=O (stereo not drawn)	-1.15
CCC(=O)c1ccc(N2CCN(C(=O)c3ccc(F)cc3)CC2)c(F)c1	-60
CN(C)S(=O)(=O)c1cccc(C(=O)Nc2ccccc2N2CCCCC2)c1	5.55
Cc1cccc(NC(=O)C2CCCN(c3ncnc4c3nc3n4CCCCC3)C2)n1 (stereo not drawn)	-54.2
S=c1[nH]nc(-c2ccco2)n1/N=C/c1c(Cl)cccc1Cl	-10.9

SMILES	hERG current change (%, negative = inhibition) at 10uM [%]
O=C(Nc1ccn(-c2ccccc2)n1)c1ccccc1Br	-66
CCOc1ncccc1C(=O)Nc1cc(S(=O)(=O)N2CCCCC2)ccc1OC	-8.23
COc1cccc(NC(=O)CN2C(=O)COc3ccc(S(=O)(=O)N4CCOCC4)cc32)c1	15.6
Cc1csc(NC(=O)CSc2nnc(-c3ccccn3)n2-c2ccc(C)c(C)c2)n1	-78.5
COc1ccc(-n2cc3ccc([N+](=O)[O-])cc3n2)cc1	7.2
CC1(C)NC(=O)N(CC(O)CN(c2ccccc2)S(=O)(=O)c2ccccc2[N+](=O)[O-])C1=O (stereo not drawn)	13.7
Cc1ccc(NC(=O)COC(=O)CCc2ccc(S(=O)(=O)N3CCOCC3)cc2)cc1F	-11
Cl.O=C(CCN1CCN(CCO)CC1)Nc1ccc(C2CCCC2)cc1	-43
CC(CC(=O)Nc1ccccc1)n1ccnc1 (stereo not drawn)	-5.07
CN(C)C=O.CN(C)c1ccc(/C=C/c2nc3ccccc3c(=O)n2-c2ccc(C(=O)O)cc2)cc1	19.8
CC1CCN(CC(=O)Nc2ccccc2C#N)CC1	3.06
CC(C)(C)NS(=O)(=O)c1cc2c3c(c1)CCN3C(=O)CC2	17.4
Cc1ccc(N(CC(O)CN2CCCCC2)S(=O)(=O)c2ccccc2)cc1 (stereo not drawn)	-68
CC(=Nc1ccccc1N)c1c(O)n(C)c(=O)n(C)c1=O	21
CCOC(=O)Cc1[nH]nc2c1C(c1cccc(OC)c1OC)C(C#N)=C(N)O2 (stereo not drawn)	-0.21
Cc1cccc(CN2CCCC(C(=O)N3CCCCC3)C2)c1.O=C(O)C(=O)O (stereo not drawn)	15.5
COc1ccc(-c2nnc(SCc3nnc(-c4ccc(Cl)cc4)o3)n2-c2ccccc2)cc1	-56
N=c1c(S(=O)(=O)c2ccccc2)cc2c(=O)n3ccccc3nc2n1C1CCCC1	1.62
CCOc1ccc(OCCCCN2CCCC2)cc1.O=C(O)C(=O)O	-12.2
O=S(=O)(NCC(c1cccnc1)N1CCN(c2ccccc2)CC1)c1cccs1 (stereo not drawn)	-60.4
O=C(NCCO)/C(=C\c1ccc2c(c1)OCO2)NC(=O)c1ccc(Br)cc1	-51.9
